Consider seven compounds from ChEMBL document CHEMBL2218924, “A broad activity screen in support of a chemogenomic map for kinase signalling research and drug discovery” (Biochem J, 2013).

Each structure is given as a SMILES string.

Experiment [1] has as its target T1, Serine/threonine-protein kinase BRSK1 (Homo sapiens) (UniProt Q8TDC3).
T1 sequence (whole entry): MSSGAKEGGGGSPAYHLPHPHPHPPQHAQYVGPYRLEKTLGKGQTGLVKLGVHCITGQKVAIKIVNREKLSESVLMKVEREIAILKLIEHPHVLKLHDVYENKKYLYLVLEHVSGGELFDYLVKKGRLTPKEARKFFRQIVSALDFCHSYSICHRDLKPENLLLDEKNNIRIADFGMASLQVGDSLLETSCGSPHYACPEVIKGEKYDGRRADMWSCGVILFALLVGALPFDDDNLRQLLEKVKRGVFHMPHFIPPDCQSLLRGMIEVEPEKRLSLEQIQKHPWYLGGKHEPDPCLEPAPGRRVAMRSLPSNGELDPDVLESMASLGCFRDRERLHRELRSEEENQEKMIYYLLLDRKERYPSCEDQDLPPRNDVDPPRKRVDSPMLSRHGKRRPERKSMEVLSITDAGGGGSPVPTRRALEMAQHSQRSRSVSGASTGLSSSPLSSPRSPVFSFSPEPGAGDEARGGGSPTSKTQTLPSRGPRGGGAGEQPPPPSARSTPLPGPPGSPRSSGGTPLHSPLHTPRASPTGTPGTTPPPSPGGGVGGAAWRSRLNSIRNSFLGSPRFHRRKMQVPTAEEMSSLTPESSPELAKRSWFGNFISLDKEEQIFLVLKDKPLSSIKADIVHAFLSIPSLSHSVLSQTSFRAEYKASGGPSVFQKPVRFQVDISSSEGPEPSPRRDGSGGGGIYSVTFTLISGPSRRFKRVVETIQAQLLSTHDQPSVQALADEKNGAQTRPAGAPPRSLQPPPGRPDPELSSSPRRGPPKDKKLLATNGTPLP
The conditions noted are these: at 1 µM.

The target of experiment [2] is T1, Serine/threonine-protein kinase BRSK1 (Homo sapiens). The settings on record: at 10 µM.
The target of experiment [3] is T2, Serine/threonine-protein kinase BRSK2 (Homo sapiens) (UniProt Q8IWQ3).
T2 sequence (whole entry): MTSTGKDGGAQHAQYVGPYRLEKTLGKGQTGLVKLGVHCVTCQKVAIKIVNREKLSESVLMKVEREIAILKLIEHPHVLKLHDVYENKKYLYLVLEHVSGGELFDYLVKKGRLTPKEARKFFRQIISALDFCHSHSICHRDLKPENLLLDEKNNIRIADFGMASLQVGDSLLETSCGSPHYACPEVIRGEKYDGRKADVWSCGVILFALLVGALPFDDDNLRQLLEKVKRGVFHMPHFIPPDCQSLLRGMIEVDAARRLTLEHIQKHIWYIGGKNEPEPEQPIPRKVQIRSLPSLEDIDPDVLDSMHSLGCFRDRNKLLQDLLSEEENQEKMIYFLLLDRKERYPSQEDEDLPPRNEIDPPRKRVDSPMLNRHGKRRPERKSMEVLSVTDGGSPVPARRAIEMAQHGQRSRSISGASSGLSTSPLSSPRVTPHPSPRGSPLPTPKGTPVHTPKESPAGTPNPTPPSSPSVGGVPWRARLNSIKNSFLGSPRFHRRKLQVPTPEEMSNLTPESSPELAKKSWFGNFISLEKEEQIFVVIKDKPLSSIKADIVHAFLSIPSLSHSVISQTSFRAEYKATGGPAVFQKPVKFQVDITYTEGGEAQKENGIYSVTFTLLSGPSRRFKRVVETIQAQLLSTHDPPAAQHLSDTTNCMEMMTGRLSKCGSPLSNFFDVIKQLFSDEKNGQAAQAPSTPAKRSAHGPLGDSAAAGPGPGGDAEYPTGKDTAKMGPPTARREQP
The settings on record: at 1 µM.

The target in experiment [4] is T2, Serine/threonine-protein kinase BRSK2 (Homo sapiens). The conditions noted are these: at 10 µM.
The target of experiment [5] is T3, Cyclin-dependent kinase 1/cyclin B1 (Homo sapiens) (UniProt P06493+P14635). The conditions noted are these: at 1 µM.
T3 sequence (P06493 whole entry, looked up): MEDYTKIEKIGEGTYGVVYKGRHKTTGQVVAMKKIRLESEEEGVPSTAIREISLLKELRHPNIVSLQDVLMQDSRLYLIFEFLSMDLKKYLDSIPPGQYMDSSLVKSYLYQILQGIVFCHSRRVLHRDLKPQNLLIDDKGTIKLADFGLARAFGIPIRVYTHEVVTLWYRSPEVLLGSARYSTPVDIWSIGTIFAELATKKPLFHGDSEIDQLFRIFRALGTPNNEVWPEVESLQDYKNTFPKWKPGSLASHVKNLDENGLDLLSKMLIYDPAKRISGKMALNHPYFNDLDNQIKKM
T3 sequence (P14635 whole entry, looked up): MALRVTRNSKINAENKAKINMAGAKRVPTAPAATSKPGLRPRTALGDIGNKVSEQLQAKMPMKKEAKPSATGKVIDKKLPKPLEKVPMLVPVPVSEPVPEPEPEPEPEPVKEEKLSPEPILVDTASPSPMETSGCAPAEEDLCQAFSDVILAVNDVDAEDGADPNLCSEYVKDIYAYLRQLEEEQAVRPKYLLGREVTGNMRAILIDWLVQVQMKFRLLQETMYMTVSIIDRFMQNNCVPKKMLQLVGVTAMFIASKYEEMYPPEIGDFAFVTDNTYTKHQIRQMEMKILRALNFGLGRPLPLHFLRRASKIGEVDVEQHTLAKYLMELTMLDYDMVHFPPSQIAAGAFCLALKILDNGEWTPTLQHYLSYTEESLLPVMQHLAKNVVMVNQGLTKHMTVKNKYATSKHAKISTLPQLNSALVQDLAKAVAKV
Experiment [6] concerns the target T3, Cyclin-dependent kinase 1/cyclin B1 (Homo sapiens). The conditions noted are these: at 10 µM.
Experiment [7] has as its target T4, Cyclin-dependent kinase 2/cyclin A (Homo sapiens) (UniProt P24941+P20248+P78396). The conditions noted are these: at 1 µM.
Experiment [8] addresses T4, Cyclin-dependent kinase 2/cyclin A (Homo sapiens). The settings on record: at 10 µM.
Experiment [9] has as its target T5, Cyclin-dependent kinase 2/cyclin E (Homo sapiens) (UniProt P24864+P24941+O96020). The settings on record: at 1 µM.
For experiment [10], the target named is T5, Cyclin-dependent kinase 2/cyclin E (Homo sapiens). The settings on record: at 10 µM.
The target of experiment [11] is T6, CDK3/cyclin E (Homo sapiens) (UniProt P24864+O96020+Q00526). The settings on record: at 1 µM.
T6 sequence (O96020 whole entry, looked up): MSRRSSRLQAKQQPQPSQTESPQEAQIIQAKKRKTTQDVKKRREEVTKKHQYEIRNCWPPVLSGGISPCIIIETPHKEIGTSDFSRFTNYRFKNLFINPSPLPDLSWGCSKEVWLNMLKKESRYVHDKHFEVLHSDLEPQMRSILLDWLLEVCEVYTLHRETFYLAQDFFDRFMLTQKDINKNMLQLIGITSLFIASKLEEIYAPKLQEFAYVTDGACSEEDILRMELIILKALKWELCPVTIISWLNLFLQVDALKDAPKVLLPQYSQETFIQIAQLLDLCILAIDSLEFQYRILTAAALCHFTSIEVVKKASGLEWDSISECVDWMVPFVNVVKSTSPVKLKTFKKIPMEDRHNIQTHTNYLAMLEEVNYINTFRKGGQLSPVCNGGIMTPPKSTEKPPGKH
T6 sequence (P24864 whole entry, looked up): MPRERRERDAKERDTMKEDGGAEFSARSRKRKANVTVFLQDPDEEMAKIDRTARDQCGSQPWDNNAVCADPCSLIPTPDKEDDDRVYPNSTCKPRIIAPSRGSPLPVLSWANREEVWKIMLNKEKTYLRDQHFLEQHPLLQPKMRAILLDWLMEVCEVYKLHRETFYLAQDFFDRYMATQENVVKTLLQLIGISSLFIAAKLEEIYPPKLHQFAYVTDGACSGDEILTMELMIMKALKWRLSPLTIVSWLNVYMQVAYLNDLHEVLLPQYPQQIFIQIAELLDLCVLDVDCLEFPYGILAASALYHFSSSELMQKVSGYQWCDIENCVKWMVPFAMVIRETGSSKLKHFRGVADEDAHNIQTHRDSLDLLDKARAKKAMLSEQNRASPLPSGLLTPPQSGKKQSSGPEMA
T6 sequence (Q00526 whole entry, looked up): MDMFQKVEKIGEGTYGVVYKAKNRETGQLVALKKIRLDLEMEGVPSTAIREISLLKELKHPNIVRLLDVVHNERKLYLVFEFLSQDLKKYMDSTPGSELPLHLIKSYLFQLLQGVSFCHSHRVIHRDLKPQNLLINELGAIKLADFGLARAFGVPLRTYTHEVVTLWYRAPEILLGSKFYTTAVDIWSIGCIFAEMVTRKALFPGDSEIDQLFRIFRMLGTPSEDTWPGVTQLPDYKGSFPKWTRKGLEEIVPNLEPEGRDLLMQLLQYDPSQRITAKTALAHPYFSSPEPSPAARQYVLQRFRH
Experiment [12] concerns the target T6, CDK3/cyclin E (Homo sapiens). The conditions noted are these: at 10 µM.
The target of experiment [13] is T7, Cyclin-dependent kinase 5/CDK5 activator 1 (Homo sapiens) (UniProt Q00535+Q15078). The conditions noted are these: at 1 µM.
Experiment [14] deals with T7, Cyclin-dependent kinase 5/CDK5 activator 1 (Homo sapiens). The settings on record: at 10 µM.
The target is the same in experiment [15]. The settings on record: at 1 µM. The source holds these as a separate data set.
Experiment [16] has the same target. The conditions noted are these: at 10 µM. This is another data set of the same source.
In experiment [17] the target is T8, CDK6/cyclin D3 (Homo sapiens) (UniProt P30281+Q00534). The conditions noted are these: at 1 µM.
The target in experiment [18] is T8, CDK6/cyclin D3 (Homo sapiens). The settings on record: at 10 µM.
The target of experiment [19] is T9, Cyclin-dependent kinase 7/ cyclin H (Homo sapiens) (UniProt P51946+P50613). The conditions noted are these: at 1 µM.
For experiment [20], the target named is T9, Cyclin-dependent kinase 7/ cyclin H (Homo sapiens). The settings on record: at 10 µM.

For the compound `CCC(=O)Nc1ccc2ncnc(Nc3cccc(Br)c3)c2c1`, the residual activity in [1] stood at 55%; in [2], 17%; in experiment [3] it was 97%; in experiment [4], 63%; in experiment [5], 114%; in [6], 107%. Besides, the residual activity came to 135% in experiment [7]; 101% in experiment [8]; 106% in [9]; 104% in experiment [10]; 101% in experiment [11]; 78% in [12]. The residual activity in experiment [13] came out at 102%; in [14] it was 113%; in [15] it was 79%; in experiment [16], 101%; in [17], 84%; in [18], 81%. Besides, the figures for the residual activity in [19] and in experiment [20] were 86% and 95%, respectively.
With `O=C(O)c1ccc2c3c1cccc3c(=O)n1c3ccccc3nc21`, the residual activity was 84% in [1]; 46% in experiment [2]; 104% in [3]; 41% in experiment [4]; 62% in [5]; 15% in [6]. For the same compound, the residual activity in experiment [7] turned out to be 82%; in [8] it was 41%; in experiment [9], 99%; in experiment [10], 81%; in experiment [11], 108%; in experiment [12] it was 94%. The residual activity was 85% in [13]; 43% in experiment [14]; 57% in experiment [16]; 114% in experiment [17]; 86% in experiment [18]; 100% in experiment [19]. For the same compound, the residual activity in [20] came to 91%.
On to `CN(C)CCCn1cc(C2=C(c3c[nH]c4ccccc34)C(=O)NC2=O)c2ccccc21`, for which the residual activity stood at 42% in [1]; 39% in experiment [2]; 71% in experiment [3]; 22% in experiment [4]; 102% in experiment [5]; 40% in experiment [6]. Moreover, the residual activity in experiment [7] is 128%; in experiment [8] it was 38%; in experiment [10] it was 35%; in [11] it was 88%; in experiment [12] it was 33%; in experiment [13], 75%. Further, the residual activity in experiment [14] was 25%; in experiment [15], 81%; in experiment [16], 33%; in experiment [17], 103%; in experiment [18], 53%; in [19] it was 47%. In experiment [20], the residual activity worked out at 13%.
On to `COc1ccc(C(=O)Nc2sc3c(c2C(N)=O)CCCC3)cc1OC`, for which the residual activity worked out at 93% in experiment [1]; 96% in [2]; 105% in [3]; 103% in experiment [4]; 98% in [5]; 93% in experiment [6]. The residual activity in [7] worked out at 134%; in [8], 91%; in experiment [9], 106%; in experiment [10] it was 97%; in experiment [11], 101%; in experiment [12], 92%. In addition, the residual activity in experiment [13] was 101%; in experiment [14] it was 108%; in experiment [15], 85%; in experiment [16] it was 88%; in experiment [17], 94%; in experiment [18], 94%. Further, the residual activity in experiment [19] worked out at 71%; in experiment [20] it was 114%.
For `C[C@@H](N)[C@H]1CC[C@H](C(=O)Nc2ccncc2)CC1`, the residual activity in experiment [1] came to 106%; in experiment [2], 107%; in experiment [3] it was 123%; in experiment [4] it was 82%; in [6], 85%; in [11], 117%. Moreover, the residual activity in [12] came out at 112%; in experiment [13], 99%; in experiment [14] it was 85%; in experiment [15], 117%; in experiment [16], 78%; in experiment [17], 108%. For the same compound, the residual activity in experiment [18] amounted to 109%; in experiment [19] it was 101%; in [20], 93%.
Regarding `CC#CC(=O)Nc1cc2c(Nc3ccc(F)c(Cl)c3)ncnc2cn1`, the residual activity in [1] came out at 87%; in [2] it was 81%; in experiment [3], 94%; in experiment [4], 100%; in experiment [5] it was 107%; in experiment [6], 94%. In addition, the residual activity in [7] was 126%; in experiment [8] it was 85%; in [10], 94%; in [11] it was 97%; in experiment [12], 86%; in experiment [13], 90%. The residual activity stood at 89% in experiment [14]; 82% in experiment [15]; 103% in experiment [16]; 96% in experiment [17]; 86% in experiment [18]; 82% in [19]. The residual activity in experiment [20] amounted to 108%.
`CO[C@H]1[C@@H](OC)C[C@H](C)[C@@H](OC)C2=CC(=O)C=C(NC(=O)/C(C)=C/C=C/[C@H](OC)[C@@H](OC(N)=O)/C(C)=C/[C@@H]1C)C2=O`: the residual activity in experiment [1] amounted to 76%; in [2], 75%; in experiment [3], 92%; in [4] it was 106%; in experiment [5] it was 111%; in experiment [6], 110%. The residual activity in experiment [7] was determined as 138%; in [8], 83%; in [9], 104%; in [10] it was 91%; in experiment [11], 100%; in [12] it was 87%. In addition, the residual activity in experiment [13] amounted to 104%; in [14] it was 92%; in [15], 105%; in experiment [16], 83%; in experiment [17] it was 107%; in experiment [18], 92%. Also, the residual activity in experiment [20] was determined as 101%.
